# Screening data as filed in PubChem BioAssay.
# This is a sample that favours compounds with a hit; in the whole collection about 3.7% have one here.
# TIM10 inh = growth inhibitors of TIM10 yeast strain | inhibition, % at 10 µM | S. cerevisiae TIM10 strain growth, BacTiter-Glo luminescence, 24 h | actives 1.4% (n = 330,000) | AID 463195;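 active means inhibition of 40% or more at the single tested concentration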;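 further: wild-type TIM10 isogenic control strain grown at permissive 25 °C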
# V-ATPase pH = regulators of yeast V-ATPase proton transport; S. cerevisiae, pHLuorin cytosolic pH fluorescence; response, % at 10 µM; actives 0.37% (n = 350,000); in the data active means response mostly above about 7.3%, no sharp cut-off; inactive means mostly below about 5.4%; further: actives read high
# tim10-1 inh = tim10-1 yeast growth inhibition. AID 463190. actives 2.2% (n = 330,000). inhibition, % at 20 µM. S. cerevisiae tim10-1 ts strain growth, BacTiter-Glo, 24 h;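 active means inhibition of at least 40%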;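 further: mutant grown at 25 °C; 0% = DMSO wells with yeast and 100% = wells holding no yeast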
# tim23-1 inh = growth inhibitors of tim23-1 mutant yeast; actives 1.3% (n = 330,000); inhibition, % at 20 µM; S. cerevisiae tim23-1 growth, BacTiter-Glo luminescence, 24 h;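 active means growth inhibition of the mutant yeast at or above 50%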;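 further: temperature-sensitive mutant grown at 25 °C; plate controls were DMSO-treated mutant yeast for no effect and medium wells lacking yeast for full effect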
# PfHsp90 yeast 2 = reduces growth (ATP signal) of yeast expressing P. falciparum Hsp90. actives 0.32% (n = 310,000). inhibition, % at 9.4 µM. AID 504621. S. cerevisiae expressing PfHsp90, BacTiter-Glo ATP, 48 h; yeast lacking PDR1 and PDR3 efflux regulators;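 active means every replicate shows inhibition above about 80%, whatever the replicate mean, limit read from the data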;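 further: 0% = DMSO neutral controls and 100% = 20 µM radicicol positive controls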
# TIM10 conf = confirmation of TIM10 yeast growth inhibitors | shares compounds with TIM10 inh | inhibition, % at 10 µM | S. cerevisiae tim10 strain growth, BacTiter-Glo luminescence, 24 h | actives 63% (n = 4,600);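 active means inhibition of yeast growth at or above a set limit in either of two replicates at 10 µM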;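 further: this counterscreen used the strain with wild-type TIM10; 0% = yeast with DMSO and 100% = medium wells lacking yeast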
# Numbers without * were called inactive; . = no result given.
SMILES,TIM10 inh,V-ATPase pH,tim10-1 inh,tim23-1 inh,PfHsp90 yeast 2,TIM10 conf
CC(C)N(Cc1nc(-c2ccccc2)no1)C(=O)C(Cl)(Cl)Cl,41*,-5,24,32,.,27
CCCCCCN1C[C@@H](n2cc(COC(=O)c3ccccc3)nn2)[C@H](O)C[C@@H]1c1ccc(OC)cc1,.,1,.,.,.,.
CCCN(Cc1ccccc1)C(=S)NC(=O)c1ccccc1[N+](=O)[O-],44*,3,32,44,-46,40*
CCCc1nnc(SCC(=O)NC2CCCC2)n1CCOC,0,-3,-8,-7,4,.
Cc1ccccc1NC(=O)/C(C#N)=C\c1cccnc1,38,0,31,44,10,.
Cc1ccc(NC(=O)Cn2ccc(=O)[nH]c2=O)cc1,11,2,23,12,5,.
CCOC(=O)c1ccccc1NC(=O)COC(=O)CCC1CCCC1,2,1,20,14,-13,.
O=C(/C=C/c1ccc(Br)cc1)c1ccc(NC(=O)c2ccco2)cc1,41*,2,33,35,-18,8
CC(C)C(C(=O)O)N1CCS(=O)(=O)CC1 (configuration not stated),14,0,-1,-3,14,.
Cn1c(N2CCOCC2)c(/C=N/OC(=O)c2ccc(F)cc2)c2ccccc21,9,-4,38,17,17,.
CSc1nc2sc3c(c2c(=S)[nH]1)CC(C)(C)OC3,43*,-2,37,40,-24,44*
Cc1ccc2nc(N3CCN(Cc4ccc(F)cc4)C3=O)c(C)cc2c1,46*,0,22,3,15,60*
Cc1ccc(C2CC2c2n[nH]c(=S)n2-c2ccc(Cl)cc2)cc1 (configuration not stated),51*,-2,27,31,-3,42*
CC(C)CCn1c(N2CCN(c3cccc(Cl)c3)CC2)nc2c1c(=O)[nH]c(=O)n2C,41*,-2,27,21,-18,-8
CC(C)CCOc1cccc(OCC(=O)Nc2ccncc2)c1,56*,2,17,37,103*,50*
O=S(=O)(Nc1ccc(S(=O)(=O)Nc2ccccc2)cc1)c1ccccc1,-4,3,19,5,2,.
O=C(c1ccccc1Cl)N(C(=O)c1ccccc1Cl)c1nccc(-c2cccs2)n1,42*,0,27,28,-31,10
c1ccc(-c2onc3cc4c(cc23)OCCO4)cc1,44*,1,33,-3,-16,52*
Cc1cccc(NC(=O)c2cc([N+](=O)[O-])ccc2NCC2CCCO2)n1 (configuration not stated),49*,0,37,37,-19,43*
O=C(Nc1ccc2c(c1)nc1n2CCOC1)c1ccccc1,63*,1,35,44,3,47*
CN(CC(=O)OCC(N)=O)S(=O)(=O)c1ccc(Cl)cc1,40*,-3,8,4,-20,0
COc1cc2c(C(=O)N3CCOCC3)c(CSc3ccccc3)n(C)c2cc1Br,40*,-1,39,47,-8,30*
Cc1ccccc1OCCc1c(C)[nH]c(=S)[nH]c1=O,15,0,0,8,-5,.
Cc1ccc(C)c(CSc2nnc(CCN)o2)c1,7,0,16,8,.,.
COc1ccccc1/C=N/NC(=O)c1cccc(OC(F)(F)C(F)F)c1,0,2,27,32,-89,.
SMILES,TIM10 inh,V-ATPase pH,tim10-1 inh,tim23-1 inh,PfHsp90 yeast 2,TIM10 conf
Cc1ccc(C23CC4CC(CC(C(=O)NC(C)C)(C4)C2)C3)cc1,44*,0,19,40,-5,30
O=C(CNC(=S)N(Cc1ccccc1Cl)C1CCCC1)NCCN1CCOCC1,-13,-2,-5,6,31,.
O=C(C1CCCCC1)N1CCN(S(=O)(=O)c2cccc([N+](=O)[O-])c2)CC1,14,3,0,14,-18,.
CN(CC(=O)Nc1ccccc1Cl)C(=O)COC(=O)c1ccc([N+](=O)[O-])s1,47*,0,27,36,-9,52*
CCOC12NC(=O)CC(=O)N1C(c1ccccc1)=CS2 (configuration not stated),43*,-2,36,43,.,28
O=C(N/N=C\c1ccc2c(c1)OCO2)c1ccco1,18,0,-23,25,6,.
CCOc1cc2c3c(c1)C1(OCCO1)C(=O)N3C(C)(C)CC2C (configuration not stated),-10,3,14,24,24,.
O=C(Cc1ccc(Cl)cc1)NC(=S)Nc1ccccc1N1CCOCC1,42*,1,28,44,-118,34*
